High-throughput results: PubChem BioAssay, National Center for Advancing Translational Sciences (NCATS)
TCR act – T cell receptor activation | Potency, µM (highest dose often 9.22 µM), actives largely listed as activators | 330,000 tested, under 10 active | primary human leukocytes, anti-CD3, IL-2 HTRF, 48 h
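HTRF read-out of IL-2 secretion: europium cryptate donor excited at 320nm, d2 acceptor emission at 665nm. Cells were primary human leukocytes incubated 48 hr with compounds and a-CD3 beads, supplying TCR signal only.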
Nrf2 activator – activates Nrf2 signaling | Potency, µM (doses to about 46.1 µM), most hits filed as activators | hit rate 0.31% among 410,000 | AREc32 ARE-luciferase reporter (MCF7-derived line), luminescence, 24 h; also: nearly all actives have a fitted effect of over 65% in size
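Reporter line AREc32 (ARE-Fluc), seeded overnight in OPTI-MEM with 5% FBS; compound pin-transferred, 24 hr at 37 deg C, 5% CO2; luminescent read-out.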
Nrf2 block – blocks Nrf2 signaling | A549 ARE-Fluc reporter, luciferase luminescence, 18-24 h | Potency, µM (top dose mostly 46 µM), actives largely listed as inhibitors | hit rate 2.1% among 360,000 | AID 504444; also: nearly all actives have a fitted effect of over 60% in size
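In this cell-based qHTS, ARE-driven firefly luciferase in A549 cells reports Nrf2 activity; the luminescent signal after BugLite lysis is the measured value, with a prior CellTiter-Fluor read for cell health.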
A549 tox – counter-screen for Nrf2 inhibitors: cytotoxicity in A549 cells | AID 504648 | Potency, µM (doses to about 46 µM), hits mostly inhibitors | A549 ARE-Fluc cells, CellTiter-Fluor viability, 18-24 h | hit rate 0.16% among 390,000
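Cytotoxicity counterscreen: CellTiter-Fluor fluorescence was measured in A549 ARE_Fluc cells after 18-24 h of compound exposure in a concentration series. The subsequent BugLite luminescent read reports ARE-luciferase activity.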
CCT chaperon mod – cytosolic chaperonin activity modulation; purified chaperonin ATPase assay, HTRF ADP detection, 30 min; activity change, % (concentration not given with the values), hits read low; hit rate 0.3% among 360,000; in the data active = activity change below about -30%
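TRiC at 40 or 20 nM final (batch-dependent) in 30 mM Tris pH 7.4, 100 mM KCl, 5 mM MgCl2, 1 mM DTT, with compound at single 76 uM and 10 uM ATP, 30 min at 37 deg C. ADP detected by HTRF Transcreener, 665/615 ratio.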
AT treatment – potential ataxia-telangiectasia treatments restoring KAP-1 phosphorylation; hit rate 0.19% among 320,000; Potency, µM (highest dose often 57.5 µM), hits mostly activators; F2112 A-T fibroblasts, KAP-1 phosphorylation AlphaLISA; neocarzinostatin DNA damage 30 min before lysis; also: nearly all actives have a fitted effect of over 45% in size
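ATM-like activity read as KAP-1 phosphorylation via AlphaLISA donor/acceptor antibody pairs after lysis and 6 hr at 25C. Cells were ATM-null patient fibroblasts (F2112, hTERT), dosed 60 min, then exposed to the DSB inducer NCS for 30 min.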
A number is an active result; i = inactive; ? = inconclusive; nt = no result given; [ ] = another dose, or the depositor's remark. An excerpt weighted towards active compounds, which were near 2.6% of everything screened. Unless noted, calls follow the shape of the dose curve; as a rule, active = well fitted curve in the direction sought with a large enough effect; inconclusive = small, poorly fitted or top-dose-only effect, or another doubt; inactive = no such curve, though single readings can be large; an effect the other way counts as inactive or inconclusive.

SMILES	TCR act	Nrf2 activator	Nrf2 block	A549 tox	CCT chaperon mod	AT treatment
CCCc1nnc(NC(=O)Cc2coc3cc(C)cc(C)c23)s1	nt	i	i	i	nt	nt
COc1ccccc1NC(=O)CN(Cc1ccco1)C(=O)c1cc2ccccc2o1	nt	nt	nt	nt	nt	i
O=S(=O)(c1ccc(Cl)cc1)N1CCN(S(=O)(=O)c2ccc3c(c2)OCCO3)CC1	nt	nt	i	i	nt	nt
CC1CN(c2ncnc3c2c(-c2ccccc2)cn3-c2ccc(F)cc2)CC(C)O1 (stereo not given)	i	i	18µM	?	i	i
COc1ccc(-n2nnc(-c3nc(-c4ccc5c(c4)OCO5)no3)c2C)cc1Cl	nt	i	?	i	nt	nt
CCN(C(=O)COC(=O)c1[nH]c(C)c(C(C)=O)c1C)c1c(N)n(Cc2ccccc2)c(=O)[nH]c1=O	i	i	?	i	i	i
CC(C)c1ccccc1-n1c(SCC(=O)c2ccc3c(c2)NC(=O)CO3)nc2ccccc2c1=O	i	i	2.9µM	i	i	i
COc1cc(CNc2ncnc3c2ncn3[C@H]2CN(Cc3ccccc3)C[C@@H](COC(C)=O)O2)cc(OC)c1OC	nt	i[9.22 µM]	nt	nt	-38	nt
COc1cc(OC)c(NC(=O)N2CCSc3ccccc32)cc1Cl	nt	i	i	i	nt	nt
O=C(NCc1ccc2c(c1)OCO2)c1cccc(S(=O)(=O)N2CCCC2)c1	i	i	i	i	i	i
Clc1ccc(-c2cc(C3CCNCC3)[nH]n2)cc1	i	i	i	i	i	i
N/C(=N\OC(=O)N1CCOCC1)c1ccc(Br)cc1	i	i	?	13µM	i	i
Cc1ccc(C2CC(c3ccco3)n3ncnc3N2)cc1 (stereo not given)	i	i	i	i	i	i
CC(C)(C)c1ccc(C(=O)NC(=O)COC(=O)CCS(=O)(=O)c2ccccc2)cc1	i	i	i	i	-68	i
CCN1CCN(c2ccc(S(=O)(=O)N3CCOCC3)cc2NC(=O)c2ccc(OCC(C)C)cc2)CC1	i	i	9.2µM	i	i	nt
CCn1c(C)c(C)c2cc(C(=O)NCCN3CCOCC3)ccc21	i	i	i	i	-39.9	i
CC(C)(C)OC(=O)NCCCCCNC(=O)c1nc[nH]c1C(=O)NCc1ccc(CNC(=O)OC(C)(C)C)cc1	i	i	13µM	?	i	i
O=C(c1cncc(Br)c1)N1CCN(c2ccc(N3CCOCC3)nn2)CC1	i	i	i	i	-37	i
CC(C)(C)NC(=O)C[C@H]1C[C@H](C(=O)N2CCCCC2)[C@@]2(C)c3[nH]c4ccc(Cl)cc4c3CCN2C1=O	i	i	16.4µM	?	i	i
CC(C)c1cc(C(=O)NCc2ccc(F)cc2)no1	nt	i	?	i	nt	nt
NS(=O)(=O)c1ccc(CCNC(=O)c2ccc(Cl)c(S(=O)(=O)NCc3ccco3)c2)cc1	i	i	i	i	i	i
Cc1cc(Br)ccc1NC(=O)CNC(=O)c1cnn(C)c1	i	i	i	i	i	i
OC1(Cc2cc(-c3ccccc3)no2)CCN(CCCc2ccccc2)CC1	i	i	i	?	i	i
Cc1ccc(C)c(N2CCN(C(=O)Nc3ccc4c(c3)N(C)C(=O)CS4)CC2)c1	i	i	16µM	i	i	i
CC(=NNC(=O)c1ccncc1)c1ccccc1O	i	i	?	i	i	nt
SMILES	TCR act	Nrf2 activator	Nrf2 block	A549 tox	CCT chaperon mod	AT treatment
O=S(=O)(c1cccc(-c2nnc(-c3ccc(Br)cc3)o2)c1)N1CCCCCC1	i	i	i	i	-58	i
CC(=O)Nc1ccc(OCC(O)Cn2c(C)nc3ccccc32)cc1 (stereo not given)	i	i	i	i	i	nt
Cc1cccc(NC(=O)c2ccc3nccnc3c2)n1	i	i	i	i	-50	i
Cc1cc(C)cc(NC(=O)CN2CCN(c3ccccn3)CC2)c1	i	i	i	i	i	i
COc1ccc(NC(=O)CCN=C2NS(=O)(=O)c3ccccc32)cc1S(=O)(=O)N(C)C	i	i	i	i	i	i
CC1c2cc3c(cc2CCN1CC(=O)Nc1ccccc1)OCCCO3 (stereo not given)	i	i	18.4µM	i	i	i
Cc1cc2c(s1)c1cnn(Cc3ccc(S(C)(=O)=O)cc3)c(=O)c1n2C	nt	nt	20.6µM	i	nt	nt
O=C1c2ccccc2C(=O)N1CCCCN(C(=O)c1cc([N+](=O)[O-])cc([N+](=O)[O-])c1)c1ccc(Cl)cc1	i	i	23µM	i	i	i
O=c1oc2ccccc2nc1/C=C(\O)c1ccc(Br)cc1	i	?	?	i	i	i
COc1ccc(CCNc2oc(-c3ccc(OC)c(OC)c3)nc2C#N)cc1	i	i	23.1µM	i	i	i
Cc1cccc(-n2ncc3c(NCc4cccnc4)ncnc32)c1	i	i	?	i	i	i
CSCCC(NC(=O)/C(=C/c1ccco1)NC(=O)c1ccco1)C(=O)O (stereo not given)	i	i	i	i	-38.1	nt
COc1ccc(NC(=S)c2ccc3ccccc3n2)cc1	i	i	?	i	i	i
O=C(c1cccc(Br)c1)N1CCN(c2ccc(N3CCOCC3)nn2)CC1	i	i	i	i	i	i
Cc1onc(-c2ccccc2)c1C(=O)N/N=C/c1cc2c(cc1Br)OCO2	i	i	?	i	i	i
Nc1cc(C(F)(F)F)ccc1NCCc1ccccn1	i	13µM	i	i	-107	i
Cc1cc(C)cc(N2CC(c3nnc(NC(=O)c4ccco4)s3)CC2=O)c1 (stereo not given)	nt	i	i	i	nt	nt
C[n+]1c2n(c3ccccc31)N=C(c1ccc(Cl)cc1)CS2	i	?	?	nt	i	i
Cc1nc2ccc(S(=O)(=O)N3CCN(S(=O)(=O)c4c(F)cccc4F)CC3)cc2s1	nt	nt	i	i	nt	nt
CNC(=O)c1ccc(-c2sc3nc(N4CCOCC4)c4c(c3c2N)CC(C)(C)OC4)o1	i	i	i	i	i	4.5µM
Cc1cc(C)cc(NC(=O)CN2CCN(c3ccccc3)CC2)c1	i	i	i	i	i	10µM
CCC(C)N=Cc1c(NCc2ccco2)nc2c(C)cccn2c1=O (stereo not given)	i	12.6µM	i	i	i	nt
CCOC(=O)c1cnc(SCC(=O)Nc2sc(C)c(C)c2C#N)nc1N	nt	i	9.2µM	?	i	i
Cc1nn(CC(=O)Nc2ccc3c(c2)OCCO3)c(C)c1[N+](=O)[O-]	i	i	i	i	-33	i
Cn1c(COc2ccc(Cl)cc2)nnc1SCc1ncc(-c2ccccc2)o1	nt	i	16µM	i	i	i
CC(c1ccccc1)n1c(SCC(=O)N2CC(=O)Nc3ccccc32)nc2ccccc2c1=O (stereo not given)	i	i[9.22 µM]	16µM	i	i	i
Cc1cc(C)c2oc(-c3ccc(C)c(NC(=O)/C=C/c4ccco4)c3)nc2c1	nt	5.6µM	i	i	nt	nt
COc1ccc(F)cc1S(=O)(=O)Nc1ccc2c(c1)CCCN2C(=O)c1cccs1	nt	i	nt	i	nt	nt
Cc1cccc(N(CC(O)CN2CCCC2)S(=O)(=O)c2ccccc2)c1 (stereo not given)	i	i	i	i	i	i
C#CCOCCOCCOCCNc1nc(N2CCN(C(=O)CCCCCCCCCCNC(=O)[C@H]([C@@H](C)CC)n3cc(CCCCN=C(N)N)nn3)CC2)nc(N2CCN(C(=O)CCCCCCCCCCNC(=O)[C@@H]([C@H](C)O)n3cc(C)nn3)CC2)n1	i	i	23µM	?	i	i
